Results reported in PubChem BioAssay AID623870 (Broad Institute, 2012).
About 2,600 (0.67%) of roughly 390,000 compounds were called active. For the sample, actives were picked, then their nearest neighbours and some compounds at random. A number with no mark means an inactive call.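 Rule for the calls: active = mean inhibition of replicates at least 50% and at least half of replicates each reaching 50%; inconclusive = half or more replicates reach 50% but mean below 50%; inactive = the rest.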

Biological target: Transforming acidic coiled-coil-containing protein 3 (Homo sapiens) (UniProt Q9Y6A5)
Assay: disruptors of ARNT/TACC3 protein interaction, primary screen, biochemical, AlphaScreen, single concentration (AID 623870);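 note: 0% = complete ARNT plus TACC3 wells and 100% = ARNT alone without TACC3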
Conditions: AlphaScreen His-ARNT PAS-B/GST-TACC3 binding, luminescence; at 9.99 µM; stronger effect = higher value

Going from Cc1ccc2c(c1)=C/C(=C\c1c(O)[nH]c(=O)[nH]c1=O)C(=O)N=2 to COc1ccccc1-n1c(O)c(C=NC2CC2)c(=O)[nH]c1=O, the inhibition falls from 13.7% to 4.19%.

First: COc1ccccc1N=Nc1c(O)[nH]c(=S)[nH]c1=O
Second: Cc1cccc(-n2c(O)c(/C=N/N3CCOCC3)c(=O)[nH]c2=S)c1
The inhibition of the first is lower: -1.81% for the first, -0.608% for the second.

Going from C[C@@H]1CN([C@H](C)CO)C(=O)CCCn2cc(nn2)CO[C@@H]1CN(C)C(=O)Oc1cccc2ccccc12 to O=C(Cc1ccccn1)N1CCCCN2[C@H](C1)[C@H](c1ccc(-c3ccccc3F)cc1)[C@@H]2CO, the inhibition rises from -8.62% to 10.9%.

Compared with C/C=C/c1ccc([C@H]2[C@H](CO)N3CCCCN(C(=O)Cc4ccncc4)C[C@@H]23)cc1, COc1ccc(-c2ccc([C@H]3[C@H](CO)N4CCCCN(C(=O)Cc5ccncc5)C[C@@H]34)cc2)cc1 is lower in inhibition: 1.93% for the first, -8.67% for the second.

Compared with CCc1nnc(NS(=O)(=O)c2ccc(N=Cc3c(O)n(-c4ccccc4)c(=O)[nH]c3=O)cc2)s1, CC/C(=N\NC(=O)c1ccccc1O)c1c(O)n(Cc2ccccc2)c(=O)[nH]c1=O is higher in inhibition: -4.6% for the first, 6.78% for the second.

First: O=c1[nH]c(=O)n(-c2ccc(F)cc2)c(O)c1C=NCCN1CCCCC1
Second: CC(C)c1ccc(-n2c(O)c(/C=N/N3CCOCC3)c(=O)[nH]c2=S)cc1
The inhibition of the first is lower: -1.3% for the first, 6.63% for the second.

Compared with O=c1[nH]c(=O)n(CCc2ccccc2)c(O)c1/C=N/N1CCOCC1, O=c1[nH]c(=S)n(C2CC2)c(O)c1/C=N/N1CCOCC1 is lower in inhibition: 0.078% for the first, -0.873% for the second.

Going from COC(=O)[C@H]1[C@H](CO)[C@H]2Cn3c(ccc(-c4cccc(F)c4)c3=O)[C@@H]1N2Cc1ccccc1 to COc1cccc(-c2ccc3n(c2=O)C[C@@H]2[C@@H](CO)[C@H](C(=O)O)[C@H]3N2C(=O)c2cnccn2)c1, the inhibition rises from -0.694% to -0.13%.

Compared with O=C(Cc1ccccc1)N1CCCCN2[C@H](C1)[C@H](c1ccc(C#CC3(O)CCCC3)cc1)[C@@H]2CO, O=C(Cc1ccncc1)N1CCCCN2[C@@H](CO)[C@H](c3ccc(C#CC4(O)CCCC4)cc3)[C@@H]2C1 is higher in inhibition: -2.57% for the first, -1.41% for the second.

Compared with COC(=O)[C@@H]1[C@@H](CO)[C@@H]2Cn3c(ccc(C4=CCCCC4)c3=O)[C@H]1N2CC1CC1, O=C(O)[C@@H]1[C@@H](CO)[C@@H]2Cn3c(ccc(-c4ccccc4F)c3=O)[C@H]1N2C(=O)c1cccnc1 is higher in inhibition: -4.97% for the first, 8.55% for the second.

Going from O=C(Cc1ccccc1)N1CCCCN2[C@H](CO)[C@H](c3ccc(C#Cc4ccccc4)cc3)[C@H]2C1 to COc1ccc(C#Cc2ccc([C@H]3[C@H](CO)N4CCCCN(C(=O)Cc5ccccc5)C[C@@H]34)cc2)cc1, the inhibition falls from 3.71% to -4.42%.

Compared with CCOC(=O)[C@@H]1[C@@H]2NC(=O)N[C@@]1(C)Oc1ccccc12, OC[C@@H]1[C@H]2c3ccccc3NC[C@H]2N1Cc1cccnc1 is higher in inhibition: 1.64% for the first, 5.28% for the second.

O=C1N=c2ccccc2=C/C1=C\c1c(O)[nH]c(=S)[nH]c1=O was tested, and the inhibition was 37% (active).
For O=C(N/N=C/c1c(O)n(Cc2ccccc2)c(=O)[nH]c1=O)c1ccccc1, the inhibition was 70.1% (active).
With CCCCC(=O)N/N=C/c1c(O)n(-c2ccccc2)c(=O)[nH]c1=O the inhibition was 65.6% (active).
In the case of O=C(N/N=C/c1c(O)n(C2CC2)c(=S)[nH]c1=O)c1ccccc1Cl, the inhibition is reported as 68.5% (active).
In the case of O=C(N/N=C/c1c(O)n(C2CC2)c(=S)[nH]c1=O)c1ccccc1, the inhibition is reported as 62.7% (active).
CCC(C)n1c(O)c(/C=N/Nc2nc3c(c(=O)n(C)c(=O)n3C)n2C)c(=O)[nH]c1=S (stereo not given) was tested, and the inhibition was 65.4% (active).
